The list is not random: actives were taken first. Their share in the collection is about 3.4%.
PAFAH1B3 FP inh = PAFAH1B3 (human) inhibition. Q15102. recombinant PAFAH1B3, FP-rhodamine probe, fluorescence polarization. inhibition, % at 3.39 µM. hit rate 0.28% among 340,000. AID 492972;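 active = inhibition above the screen-wide average of all tested compounds plus 3 SD, cut at about 25% in these data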;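 also: 0% = enzyme with DMSO only and 100% = wells lacking PAFAH1B3 protein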
PP5 inh = PP5 (human) phosphatase inhibition | purified PP5c, OMFP substrate fluorescence | AID 1987 | hit rate 0.18% among 320,000 | inhibition, % at 6.7 µM | P53041;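 active = inhibition above the campaign's mean inhibition across all tested compounds plus 3 SD, cut at about 9.5% in these data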;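 also: 0% = DMSO only and 100% = 100 µM cantharidin control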
Target sequence (P53041 whole entry, looked up): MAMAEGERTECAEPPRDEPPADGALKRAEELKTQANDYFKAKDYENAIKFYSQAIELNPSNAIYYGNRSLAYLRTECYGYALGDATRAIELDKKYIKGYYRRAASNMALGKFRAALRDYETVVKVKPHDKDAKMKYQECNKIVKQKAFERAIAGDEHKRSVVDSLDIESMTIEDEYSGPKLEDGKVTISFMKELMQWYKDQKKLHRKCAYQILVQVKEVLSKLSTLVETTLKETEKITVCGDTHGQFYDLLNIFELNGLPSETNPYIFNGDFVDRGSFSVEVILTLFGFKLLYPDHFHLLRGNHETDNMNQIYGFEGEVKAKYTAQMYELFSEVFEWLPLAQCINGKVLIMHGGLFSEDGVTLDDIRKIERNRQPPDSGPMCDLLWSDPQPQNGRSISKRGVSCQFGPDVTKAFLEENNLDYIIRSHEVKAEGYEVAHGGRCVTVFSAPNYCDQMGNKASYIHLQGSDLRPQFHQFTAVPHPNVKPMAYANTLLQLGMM
PP1 inh = blocks human PP1-alpha phosphatase, a PP5 counter-screen. P62136. purified PP1alpha, OMFP fluorescence. inhibition, % at 6.7 µM. hit rate 0.9% among 320,000;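 active = inhibition above the mean inhibition of all tested compounds plus 3 SD, computed separately for each screening campaign, cut at about 15% in these data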
PAFAH1B2 FP inh = PAFAH1B2 (human) inhibition. P68402. hit rate 1.2% among 340,000. recombinant PAFAH1B2, FP-rhodamine activity probe, fluorescence polarization. inhibition, % at 3.39 µM. AID 492953;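 active = inhibition above the mean of all tested compounds plus 3 SD, cut at about 24% in these data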;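 also: 0% = enzyme with DMSO and 100% = wells lacking PAFAH1B2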
PAFAH2 inh = PAFAH2 (human) inhibition; Q99487; recombinant PAFAH2, FP-rhodamine activity probe, fluorescence polarization; inhibition, % at 3.39 µM; hit rate 0.99% among 340,000; AID 492956;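 active = inhibition above the mean over all tested compounds plus 3 SD, cut at about 30% in these data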;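 also: inhibitors block probe labeling of enzyme so polarization drops; 0% = enzyme with DMSO and 100% = wells lacking PAFAH2 protein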
pPAFAH FP inh = pPAFAH (human) enzyme inhibition | Q13093 | AID 463082 | hit rate 1.5% among 330,000 | inhibition, % at 3.39 µM | recombinant pPAFAH, FP-rhodamine probe fluorescence polarization;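 active = inhibition above the mean inhibition across the screen plus 3 SD, cut at about 25% in these data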;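 also: inhibitors block binding of the rhodamine activity-based probe so polarization drops; 0% = enzyme with DMSO and 100% = wells lacking pPAFAH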
An asterisk follows results filed as active; x = no result shown.

SMILES	PAFAH1B3 FP inh	PP5 inh	PP1 inh	PAFAH1B2 FP inh	PAFAH2 inh	pPAFAH FP inh
C#CCOCCOCCOCCNc1nc(N2CCN(C(=O)CCCCCCCCCCNC(=O)[C@H](CCCCN)n3cc(CCCC(=O)O)nn3)CC2)nc(N2CCN(C(=O)CCCCCCCCCCNC(=O)[C@H](CCCCN)n3cc(CCCC(=O)O)nn3)CC2)n1	-6	-2	1	0	-3	8
COc1cccc(C(=O)N(Cc2ccco2)Cc2cc3cccc(C)c3[nH]c2=O)c1	9	1	-3	2	-4	25*
O=C(COC(=O)Cc1ccsc1)NNC(=O)c1ccccc1	3	x	x	3	-3	26*
O=C(O)/C=C\C(=O)Nc1ccc(N2CCN(c3ccc(Cl)cc3)CC2)cc1	4	0	6	25*	5	15
CC1CCC2(CC1)NC(=O)N(CC(=O)N1CCN(S(=O)(=O)c3ccc4c(c3)CCC4)CC1)C2=O (stereo not drawn)	-9	0	-4	-2	-7	-2
Cc1ccc(NS(=O)(=O)c2ccc(C(=O)N3CCN(c4ccccn4)CC3)cc2)cc1	0	3	3	6	-1	25*
O=C(Cc1ccccn1)c1ccc(Cl)cc1	1	0	0	6	-6	3
Cc1ccc(S(=O)(=O)CCC(=O)Oc2ccc(-c3nnco3)cc2)cc1	1	1	-1	5	-6	29*
COc1ccccc1N(CC(=O)NCCSCc1ccc(C)cc1)S(=O)(=O)c1ccccc1	1	1	4	27*	1	2
CC1(CCC(=O)N2CCCC(Nc3ccc(F)cc3)C2)CC1 (stereo not drawn)	8	2	-1	29*	2	-4
Cc1cc(=O)oc2c(C)c(OCC(=O)NCCCn3ccnc3)ccc12	12	-1	-1	0	6	5
CCCC(=O)Nc1nnc(Cc2ccccc2)s1	3	-3	0	2	-2	2
CC(=O)N1N=C(c2ccccc2)OC1(C)CC(=O)Nc1ccccc1 (stereo not drawn)	0	-2	-3	5	6	-1
Cc1ccc(Nc2nnc(SC/C(O)=C(\C#N)c3nc4ccccc4[nH]3)s2)c(C)c1	8	1	11	21	-1	29*
CC(=O)Nc1ccc(S(=O)(=O)N2CCC(NC(C)=O)(c3cccc(F)c3)CC2)cc1	3	-2	-8	2	-5	27*
CC(C)N(C(=S)NCc1ccccc1)c1ccccc1	7	1	-2	29*	4	-5
O=C(Cn1c(=O)c2ccccc2n(CC(=O)N2CCCCC2)c1=O)N1CCCCC1	5	1	3	2	0	1
O=C(NCCO)c1ccc(Oc2ccc(C(F)(F)F)cc2[N+](=O)[O-])cc1	3	2	-1	1	-1	4
Cc1ccc(-c2nnc(N3CCN(c4ccccn4)CC3)c3ccccc23)cc1	6	3	3	2	8	6
CCc1cc(-c2n[nH]c(C)c2Oc2ccc(C(C)C)cc2)c(O)cc1O	13	8	-5	5	7	31*
CN(C)C(=O)CSc1nc(-c2ccccc2)nc2c1CCCC2	5	5	1	2	3	2
Cc1ccc(C(=O)c2c(C)oc3c2C(=O)C(=O)c2ccccc2-3)cc1	7	5	-1	4	13	26*
CCCCN(C(=O)c1cnc(C)cn1)c1c(N)n(CCC)c(=O)[nH]c1=O	7	3	-3	-8	-2	-3
CC1(OC(=O)C2CCCC2)C(=O)C=C2C=C(c3ccsc3)N(CCc3c[nH]c4ccccc34)C=C2C1=O (stereo not drawn)	0	2	17*	6	3	15
CC(C)C(C(=O)Nc1nccs1)c1ccc(Cl)cc1 (stereo not drawn)	8	3	2	36*	10	0
SMILES	PAFAH1B3 FP inh	PP5 inh	PP1 inh	PAFAH1B2 FP inh	PAFAH2 inh	pPAFAH FP inh
c1ccc(Oc2nc(-c3ccccn3)nc3ccccc23)cc1	x	1	16*	x	x	2
c1coc(-c2ncc[nH]2)c1	6	0	-1	0	4	-1
O=C1c2cccc3c(O)ccc(c23)C(=O)N1c1ccc(Cl)cc1	27*	-10	-9	17	42*	28*
Cc1ccc(C)c(OCC(=O)Nc2nonc2NC(=O)COc2cc(C)ccc2C)c1	-29	5	17*	-17	-37	-4
Cc1cccc(OCC(=O)Nc2ccc(N3CCCC3)cc2)c1C	6	-2	11	5	11	30*
Cc1ccc(NC(=O)CCC(=O)NNC(=O)c2ccco2)cc1C	4	1	1	-2	-3	1
N/C(=N\OC(=O)CCc1ccccc1)c1ccc(Br)cc1	4	-1	-4	71*	-2	6
Cn1cccc1C(=O)OCC(=O)Nc1cccc(S(=O)(=O)N2CCOCC2)c1	5	0	-3	2	29	-2
Oc1ccc(CN2CCc3ccccc3C2)c2cccnc12	7	9	15*	-1	0	4
CN1CCN(C(=O)c2ccccc2N(Cc2ccccc2)S(C)(=O)=O)CC1	13	0	-1	5	0	3
O=C(NCc1ccc(F)cc1)c1cccc2c1C(=O)c1ccc(N3CCOCC3)cc1S2(=O)=O	-3	3	-4	-3	6	0
COc1ccccc1C(=O)N1CCN(C(=O)c2oc3ccc(C)cc3c2C)CC1	10	2	1	-2	-5	2
CC(C(=O)N1c2ccccc2Sc2ccccc21)n1nnc(-c2cccs2)n1 (stereo not drawn)	2	2	2	1	8	5
CN(CC(=O)Nc1ccc(F)cc1)C(=O)COC(=O)c1cc(Br)c(Br)s1	10	x	x	24*	18	x
COc1cccc(NC(=O)CN(C)C(=O)Cc2c(C)nc3ccccc3c2C)c1	6	1	-2	2	12	5
COC(=O)CCN(C(=O)c1ccc(C)c([N+](=O)[O-])c1)c1ccccn1	-2	0	-2	3	4	0
O=C(N/N=C/c1ccc(O)cc1O)c1ccc(CN2C(=O)c3cccc4cccc2c34)cc1	35*	-2	14	43*	39*	30*
O=C(CSc1nnc(SCc2ccccc2)s1)N/N=C/C=C/c1ccccc1[N+](=O)[O-]	-27	5	16*	-7	-15	10
C=CCN1C(=O)c2ccc(C(=O)N3CCN(c4ccccc4OC)CC3)cc2C1=O	1	-1	-4	1	2	-5
COc1ccc(NC(=O)N/C=C/c2ccco2)cc1	12	0	-1	6	10	8
OC(COc1ccc(Cl)cc1)CSc1ccccn1 (stereo not drawn)	2	6	3	10	-2	2
CCC/C(=N/Nc1ccc(Cl)cc1)c1cnnc(-c2ccccc2)n1	x	6	-3	x	x	1

Source: PubChem BioAssay (The Scripps Research Institute Molecular Screening Center)
